Results published in the supplement of paper PMC11732987, “Enantioselective OTUD7B fragment discovery through chemoproteomics screening and high-throughput optimisation” (Communications Chemistry, 2025).

Legend:
Assay in all cases: log2 ratio of Biotin-Ahx-Ub-VS probe labelling (fragment/DMSO); higher = less target engagement (more negative = stronger competition), active = hit call of the paper (q ≤ 0.05, log2 ratio ≤ -1)
Details in all cases: compound concentration: 200 uM; treatment time: 3 h
[1] = molecular target: USP34 (UniProt Q70CQ2)
Procedure, shortened: (§1)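 Average log2 ratios of fragment over vehicle were obtained by unpaired t-test from global-median-normalised Spectronaut label-free quantities. Proteins with ≥2 unique peptides were included. HEK293T lysate (495 µg per sample) was treated in triplicate with fragment at 200 µM or vehicle for 3 h, then with Biotin-Ahx-Ub-VS at 0.5 µM final for 1 h, and labelled DUBs were NeutrAvidin-enriched and run by diaPASEF LC-MS/MS.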

[2] = molecular target: T1, USP36 (UniProt Q9P275)
T1 sequence (whole entry): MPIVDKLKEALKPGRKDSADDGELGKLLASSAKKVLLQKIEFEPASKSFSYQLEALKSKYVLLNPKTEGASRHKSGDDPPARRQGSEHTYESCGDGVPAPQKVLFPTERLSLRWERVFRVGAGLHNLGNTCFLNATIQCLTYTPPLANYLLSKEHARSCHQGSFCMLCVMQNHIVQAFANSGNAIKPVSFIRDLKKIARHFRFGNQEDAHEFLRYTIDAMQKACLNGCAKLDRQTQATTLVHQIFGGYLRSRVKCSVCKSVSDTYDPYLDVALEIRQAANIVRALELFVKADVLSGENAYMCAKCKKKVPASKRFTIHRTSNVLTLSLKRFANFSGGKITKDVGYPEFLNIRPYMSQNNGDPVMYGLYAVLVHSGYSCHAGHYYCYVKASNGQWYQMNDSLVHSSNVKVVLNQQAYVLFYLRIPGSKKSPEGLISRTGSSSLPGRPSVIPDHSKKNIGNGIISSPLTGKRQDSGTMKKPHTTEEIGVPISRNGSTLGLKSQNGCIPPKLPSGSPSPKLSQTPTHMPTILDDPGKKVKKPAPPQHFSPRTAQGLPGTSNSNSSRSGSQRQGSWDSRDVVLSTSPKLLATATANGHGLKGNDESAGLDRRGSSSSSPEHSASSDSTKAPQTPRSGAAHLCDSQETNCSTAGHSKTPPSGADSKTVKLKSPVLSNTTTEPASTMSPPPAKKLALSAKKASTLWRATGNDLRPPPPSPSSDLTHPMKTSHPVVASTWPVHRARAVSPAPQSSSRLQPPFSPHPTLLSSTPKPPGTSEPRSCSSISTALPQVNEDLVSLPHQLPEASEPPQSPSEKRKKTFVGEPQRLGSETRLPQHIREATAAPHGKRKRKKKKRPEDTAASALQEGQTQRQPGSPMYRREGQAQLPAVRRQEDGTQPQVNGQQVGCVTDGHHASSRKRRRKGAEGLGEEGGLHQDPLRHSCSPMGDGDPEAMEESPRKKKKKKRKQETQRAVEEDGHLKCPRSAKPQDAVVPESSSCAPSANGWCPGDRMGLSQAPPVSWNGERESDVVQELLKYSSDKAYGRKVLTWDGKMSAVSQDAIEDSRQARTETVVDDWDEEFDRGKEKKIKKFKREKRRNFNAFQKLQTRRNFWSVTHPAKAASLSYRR
Procedure, shortened: as §1

[3] = molecular target: T2, USP38 (UniProt Q8NB14)
T2 sequence (whole entry): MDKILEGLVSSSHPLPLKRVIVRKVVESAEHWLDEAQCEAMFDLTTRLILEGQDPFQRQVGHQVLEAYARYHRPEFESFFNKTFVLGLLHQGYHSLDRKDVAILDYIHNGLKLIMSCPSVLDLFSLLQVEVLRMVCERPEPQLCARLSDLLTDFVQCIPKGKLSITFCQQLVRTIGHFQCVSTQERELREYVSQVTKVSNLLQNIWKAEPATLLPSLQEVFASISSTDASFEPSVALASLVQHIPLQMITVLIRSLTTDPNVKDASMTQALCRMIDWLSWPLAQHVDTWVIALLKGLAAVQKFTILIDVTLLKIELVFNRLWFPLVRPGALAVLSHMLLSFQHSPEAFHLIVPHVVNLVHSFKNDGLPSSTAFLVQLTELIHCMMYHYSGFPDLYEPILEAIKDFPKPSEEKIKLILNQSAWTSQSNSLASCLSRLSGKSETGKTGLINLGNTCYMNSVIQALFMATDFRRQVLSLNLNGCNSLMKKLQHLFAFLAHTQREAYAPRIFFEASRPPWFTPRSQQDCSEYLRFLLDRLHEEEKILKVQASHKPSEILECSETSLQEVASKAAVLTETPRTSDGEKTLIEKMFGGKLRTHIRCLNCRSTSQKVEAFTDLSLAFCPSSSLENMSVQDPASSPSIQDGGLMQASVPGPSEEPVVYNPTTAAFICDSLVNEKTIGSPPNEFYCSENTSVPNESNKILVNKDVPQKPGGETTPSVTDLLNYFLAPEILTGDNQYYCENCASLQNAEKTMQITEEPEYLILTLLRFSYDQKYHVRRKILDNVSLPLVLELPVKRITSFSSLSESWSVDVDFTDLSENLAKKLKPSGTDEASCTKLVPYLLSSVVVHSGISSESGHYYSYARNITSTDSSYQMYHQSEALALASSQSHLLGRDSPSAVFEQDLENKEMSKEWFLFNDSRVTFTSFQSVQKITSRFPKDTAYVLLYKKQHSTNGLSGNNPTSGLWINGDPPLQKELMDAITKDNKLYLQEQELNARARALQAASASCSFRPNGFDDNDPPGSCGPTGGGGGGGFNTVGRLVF
Procedure, shortened: as §1

[4] = molecular target: T3, USP39 (UniProt Q53GS9)
T3 sequence (whole entry): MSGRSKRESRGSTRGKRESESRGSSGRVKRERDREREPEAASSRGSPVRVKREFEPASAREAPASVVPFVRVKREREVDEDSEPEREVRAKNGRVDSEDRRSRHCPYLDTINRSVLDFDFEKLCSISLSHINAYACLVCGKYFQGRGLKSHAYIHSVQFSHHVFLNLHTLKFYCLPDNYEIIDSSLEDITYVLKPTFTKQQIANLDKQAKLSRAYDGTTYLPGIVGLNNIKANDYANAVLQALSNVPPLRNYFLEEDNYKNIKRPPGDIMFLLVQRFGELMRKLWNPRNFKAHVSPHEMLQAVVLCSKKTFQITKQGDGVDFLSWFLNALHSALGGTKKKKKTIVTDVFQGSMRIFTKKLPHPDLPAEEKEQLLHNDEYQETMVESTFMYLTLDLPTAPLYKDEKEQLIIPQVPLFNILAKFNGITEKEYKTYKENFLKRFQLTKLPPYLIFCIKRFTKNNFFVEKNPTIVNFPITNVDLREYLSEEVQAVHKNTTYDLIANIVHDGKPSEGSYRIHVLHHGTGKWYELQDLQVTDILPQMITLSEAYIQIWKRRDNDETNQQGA
Procedure, shortened: as §1

[5] = molecular target: T4, USP4 (UniProt Q13107)
T4 sequence (whole entry): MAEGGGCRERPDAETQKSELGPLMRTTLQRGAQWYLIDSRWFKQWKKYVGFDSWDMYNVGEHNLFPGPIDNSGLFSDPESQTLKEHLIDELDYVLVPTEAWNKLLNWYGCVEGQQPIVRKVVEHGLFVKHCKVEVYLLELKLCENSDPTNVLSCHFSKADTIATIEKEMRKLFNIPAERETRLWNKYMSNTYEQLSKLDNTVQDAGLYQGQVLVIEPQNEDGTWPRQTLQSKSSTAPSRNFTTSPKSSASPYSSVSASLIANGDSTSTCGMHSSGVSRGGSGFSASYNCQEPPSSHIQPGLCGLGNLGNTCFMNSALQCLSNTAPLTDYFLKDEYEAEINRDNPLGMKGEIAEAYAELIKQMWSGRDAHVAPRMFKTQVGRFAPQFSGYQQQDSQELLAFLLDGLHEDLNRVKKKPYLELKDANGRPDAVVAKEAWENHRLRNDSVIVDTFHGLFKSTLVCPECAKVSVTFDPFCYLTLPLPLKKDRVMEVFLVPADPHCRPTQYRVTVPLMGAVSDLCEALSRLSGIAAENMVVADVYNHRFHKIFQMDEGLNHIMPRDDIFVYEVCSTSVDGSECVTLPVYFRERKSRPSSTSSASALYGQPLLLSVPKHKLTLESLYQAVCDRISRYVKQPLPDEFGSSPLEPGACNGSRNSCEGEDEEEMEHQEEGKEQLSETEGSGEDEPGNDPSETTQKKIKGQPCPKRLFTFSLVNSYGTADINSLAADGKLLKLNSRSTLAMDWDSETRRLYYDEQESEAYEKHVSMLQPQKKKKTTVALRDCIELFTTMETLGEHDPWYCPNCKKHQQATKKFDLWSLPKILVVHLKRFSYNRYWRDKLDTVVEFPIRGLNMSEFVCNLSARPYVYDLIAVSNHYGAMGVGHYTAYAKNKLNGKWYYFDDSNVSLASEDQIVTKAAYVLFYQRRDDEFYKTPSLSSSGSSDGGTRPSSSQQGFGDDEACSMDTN
Procedure, shortened: as §1

Measured: log2 ratio of Biotin-Ahx-Ub-VS probe labelling

Chain of USP34 (Q70CQ2 whole entry, the tested form may be a part): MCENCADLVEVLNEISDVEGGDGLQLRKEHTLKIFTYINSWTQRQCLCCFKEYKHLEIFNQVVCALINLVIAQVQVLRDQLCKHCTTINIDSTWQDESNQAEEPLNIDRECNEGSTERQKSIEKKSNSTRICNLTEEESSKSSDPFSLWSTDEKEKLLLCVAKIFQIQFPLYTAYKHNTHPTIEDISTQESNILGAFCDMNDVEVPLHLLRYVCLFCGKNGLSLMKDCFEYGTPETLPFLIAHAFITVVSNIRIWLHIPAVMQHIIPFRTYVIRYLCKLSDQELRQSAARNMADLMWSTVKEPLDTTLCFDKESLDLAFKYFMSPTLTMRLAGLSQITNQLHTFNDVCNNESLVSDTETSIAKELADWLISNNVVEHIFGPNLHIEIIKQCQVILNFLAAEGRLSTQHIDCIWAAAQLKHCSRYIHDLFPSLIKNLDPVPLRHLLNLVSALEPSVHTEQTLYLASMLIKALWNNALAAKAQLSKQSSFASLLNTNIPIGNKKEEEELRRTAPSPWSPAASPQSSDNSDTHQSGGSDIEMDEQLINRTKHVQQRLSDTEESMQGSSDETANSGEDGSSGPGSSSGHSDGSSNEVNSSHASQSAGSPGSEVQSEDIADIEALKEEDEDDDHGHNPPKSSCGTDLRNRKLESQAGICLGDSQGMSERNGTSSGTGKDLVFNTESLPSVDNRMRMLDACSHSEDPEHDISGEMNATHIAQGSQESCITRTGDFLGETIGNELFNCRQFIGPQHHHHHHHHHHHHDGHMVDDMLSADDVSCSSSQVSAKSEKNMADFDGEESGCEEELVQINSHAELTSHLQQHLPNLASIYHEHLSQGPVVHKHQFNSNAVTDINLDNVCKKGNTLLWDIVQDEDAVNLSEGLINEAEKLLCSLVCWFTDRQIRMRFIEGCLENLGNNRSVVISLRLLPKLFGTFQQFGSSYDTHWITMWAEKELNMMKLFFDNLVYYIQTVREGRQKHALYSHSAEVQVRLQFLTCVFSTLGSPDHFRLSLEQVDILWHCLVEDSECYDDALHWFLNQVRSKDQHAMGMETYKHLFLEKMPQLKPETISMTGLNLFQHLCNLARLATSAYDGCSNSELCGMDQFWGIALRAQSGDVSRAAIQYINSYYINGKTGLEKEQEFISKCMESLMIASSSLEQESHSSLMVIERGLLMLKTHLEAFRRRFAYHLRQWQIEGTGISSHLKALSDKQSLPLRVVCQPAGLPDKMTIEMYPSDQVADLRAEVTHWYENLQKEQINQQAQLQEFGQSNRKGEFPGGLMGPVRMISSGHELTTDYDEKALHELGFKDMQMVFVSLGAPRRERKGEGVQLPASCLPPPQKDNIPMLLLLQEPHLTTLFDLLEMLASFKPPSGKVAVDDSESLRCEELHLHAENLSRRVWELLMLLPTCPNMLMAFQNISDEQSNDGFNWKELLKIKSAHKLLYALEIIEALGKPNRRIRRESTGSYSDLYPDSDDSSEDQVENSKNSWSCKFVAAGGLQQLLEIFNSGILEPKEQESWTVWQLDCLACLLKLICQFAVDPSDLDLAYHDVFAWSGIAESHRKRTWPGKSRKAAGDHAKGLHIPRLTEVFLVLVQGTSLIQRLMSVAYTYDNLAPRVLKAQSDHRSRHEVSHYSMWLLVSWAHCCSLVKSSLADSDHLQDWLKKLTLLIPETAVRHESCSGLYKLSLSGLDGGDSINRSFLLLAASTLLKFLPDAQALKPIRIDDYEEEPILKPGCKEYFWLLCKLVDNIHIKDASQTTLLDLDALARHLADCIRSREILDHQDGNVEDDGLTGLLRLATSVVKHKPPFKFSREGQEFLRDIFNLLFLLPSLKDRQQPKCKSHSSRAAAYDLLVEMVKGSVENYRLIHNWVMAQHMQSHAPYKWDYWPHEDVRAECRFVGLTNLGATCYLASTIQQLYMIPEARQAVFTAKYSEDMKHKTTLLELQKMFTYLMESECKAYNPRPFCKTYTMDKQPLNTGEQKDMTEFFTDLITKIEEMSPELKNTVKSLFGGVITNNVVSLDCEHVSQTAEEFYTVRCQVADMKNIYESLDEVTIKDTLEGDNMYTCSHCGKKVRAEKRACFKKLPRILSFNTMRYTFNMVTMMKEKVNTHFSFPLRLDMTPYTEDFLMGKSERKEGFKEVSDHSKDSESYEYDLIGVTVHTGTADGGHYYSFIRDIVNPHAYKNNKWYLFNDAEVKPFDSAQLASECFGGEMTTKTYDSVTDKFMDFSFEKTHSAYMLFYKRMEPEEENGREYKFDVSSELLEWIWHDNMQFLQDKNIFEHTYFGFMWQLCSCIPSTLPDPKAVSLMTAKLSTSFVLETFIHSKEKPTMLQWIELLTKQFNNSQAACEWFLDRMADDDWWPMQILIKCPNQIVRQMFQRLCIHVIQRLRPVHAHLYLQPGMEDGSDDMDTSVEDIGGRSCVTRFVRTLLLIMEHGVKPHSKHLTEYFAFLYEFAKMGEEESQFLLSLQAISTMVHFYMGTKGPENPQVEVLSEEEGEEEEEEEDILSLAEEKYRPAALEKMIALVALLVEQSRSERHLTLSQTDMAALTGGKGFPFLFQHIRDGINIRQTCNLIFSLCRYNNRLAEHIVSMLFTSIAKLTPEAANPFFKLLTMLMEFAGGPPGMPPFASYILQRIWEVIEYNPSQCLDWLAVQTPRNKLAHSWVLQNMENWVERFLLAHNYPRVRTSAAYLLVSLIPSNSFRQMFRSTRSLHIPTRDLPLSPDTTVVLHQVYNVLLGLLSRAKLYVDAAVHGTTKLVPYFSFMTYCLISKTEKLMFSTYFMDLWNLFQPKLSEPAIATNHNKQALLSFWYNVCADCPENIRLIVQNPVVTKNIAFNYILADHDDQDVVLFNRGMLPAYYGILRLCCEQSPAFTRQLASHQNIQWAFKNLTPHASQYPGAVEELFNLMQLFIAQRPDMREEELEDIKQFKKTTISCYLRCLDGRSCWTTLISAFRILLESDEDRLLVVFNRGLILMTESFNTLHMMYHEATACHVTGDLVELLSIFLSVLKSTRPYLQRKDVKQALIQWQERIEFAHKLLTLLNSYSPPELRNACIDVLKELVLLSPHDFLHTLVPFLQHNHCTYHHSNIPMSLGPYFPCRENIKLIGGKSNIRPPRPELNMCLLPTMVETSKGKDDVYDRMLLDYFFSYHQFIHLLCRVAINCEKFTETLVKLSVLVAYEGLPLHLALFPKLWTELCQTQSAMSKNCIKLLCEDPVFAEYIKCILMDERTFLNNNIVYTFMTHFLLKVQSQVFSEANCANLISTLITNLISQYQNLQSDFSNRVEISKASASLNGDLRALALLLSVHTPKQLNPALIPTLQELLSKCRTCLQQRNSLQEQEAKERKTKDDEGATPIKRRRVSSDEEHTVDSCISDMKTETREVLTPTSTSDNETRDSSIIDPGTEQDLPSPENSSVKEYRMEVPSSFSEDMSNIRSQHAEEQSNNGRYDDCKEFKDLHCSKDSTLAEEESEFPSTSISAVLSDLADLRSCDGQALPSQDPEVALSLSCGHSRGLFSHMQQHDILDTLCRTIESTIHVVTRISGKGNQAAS

CC(c1ccccc1)N(C)C(=O)CCl (stereo not given)
inactive: [1] -0.323 | [2] -0.306 | [3] -0.0902 | [4] -0.413 | [5] -0.289
